This is an account of results in PubChem BioAssay (NCI).

Compounds without any hit were thinned out: in the full panel of roughly 83,000, 20% have a hit.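 48-hour exposure, single concentration, 96-well plates; percent growth endpoint where 0 means no net growth. Active: below 10.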 Unmarked numbers belong to inactive results. Calls of active or inactive are those of the source.

The test system of the test is HL-60(TB) leukemia. Put plainly: NCI-60 one-dose screen, 48 h (100 = growth as untreated, 0 = no growth, -100 = all killed). The following applies: 10 µM unless noted.
For the molecule `O=C(CSc1nnc(-c2cccs2)n1-c1ccccc1)Nc1ccc(F)cc1`, the growth is 69.5%.
For `CN1CCC[C@]2(C)[C@H]3CC[C@@H]4[C@@H]5[C@H]6OC[C@@]5(CCC6(C)C)CC[C@@]4(C)[C@]3(C)CC[C@H]2C1(C)C` the value was 30.6%; for `CC(=O)OC[C@]12CC[C@@H](C(=O)/C=C/c3cccnc3)[C@@H]1[C@H]1CC[C@@H]3[C@@]4(C)CC[C@H](OC(C)=O)C(C)(C)[C@@H]4CC[C@@]3(C)[C@]1(C)CC2`, -15.1% (active).
Then `C#Cc1nc(C(=O)NCCCCCCC(=O)NO)cs1`, with -51.7% (active).
Then `N/C(=N\c1nc2c(Cl)cccc2s1)C(Cl)(Cl)Cl`, with 25.5%; and `O=c1c2c(O)cccc2oc2c3c(cc(O)c12)O[C@H]1OC=C[C@@H]31`, with 89.7%.
Turning to `Cc1ccc(C2=NN(C)C(=O)C3(CCCC3)C2)cc1`, the growth was 77.8%.
For `N/C(=N\OC(=O)CSc1nc2ccccc2s1)c1ccc2ccccc2c1` the value was 105%; for `CC1CCc2c(sc3nc(SCC(=O)N/N=C/c4ccc(Cl)cc4)n(-c4ccccc4)c(=O)c23)C1` (stereo not given), 107%; for `CCOC(=O)c1nn(-c2ccc(C)cc2)c(=O)c2c(N)c(C#N)c(-c3ccc(OC)cc3)cc12`, 125%.
On to `COc1cc(/C=C/C(=O)c2ccc(F)cc2)ccc1Oc1nc(NCCO)nc(N2CCOCC2)n1`, for which the growth is 39.8%.
In the case of `CC/C(=C(/c1ccc(Cl)cc1)c1ccc(OCCN)cc1)c1ccccc1`, the growth is 43.4%.
Then `O=C1[C@@H]2Cc3c([nH]c4ccccc34)[C@H](c3ccc(Cl)cc3)N2C(=O)CN1C1CCN(Cc2ccccc2)CC1`, with 17.6%; and `COc1cc(N=Cc2sc(Nc3nccs3)nc2O)cc(OC)c1OC`, with 82.8%.
Regarding `NC(N)=Nc1ccc(Oc2cccc(NC(N)=Nc3ccc(Cl)c(C(F)(F)F)c3)c2)cc1`, the growth is 27.8%.
